Sampled rows, rich in hits. Any-hit rate of the full collection: about 3.8%.
tim23-1 inh: growth inhibitors of tim23-1 mutant yeast; S. cerevisiae tim23-1 growth, BacTiter-Glo luminescence, 24 h; inhibition, % at 20 µM; 1.3% of 330,000 active; AID 463212;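 active = growth inhibition of the mutant yeast at or above 50%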;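 note: temperature-sensitive mutant grown at 25 °C; plate controls were DMSO-treated mutant yeast for no effect and medium wells lacking yeast for full effect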
B2AR ag: agonists of human beta-2 adrenergic receptor inducing internalization; P07550; Am2.2-beta2AR cells, FAP receptor internalization, flow cytometry; 0.43% of 340,000 active; response, % (concentration not given with the values);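 active = response above a set limit, near 3 SD of response in nonfluorescent compounds, cut at about 42% in these data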
Target sequence (P07550 whole entry, looked up): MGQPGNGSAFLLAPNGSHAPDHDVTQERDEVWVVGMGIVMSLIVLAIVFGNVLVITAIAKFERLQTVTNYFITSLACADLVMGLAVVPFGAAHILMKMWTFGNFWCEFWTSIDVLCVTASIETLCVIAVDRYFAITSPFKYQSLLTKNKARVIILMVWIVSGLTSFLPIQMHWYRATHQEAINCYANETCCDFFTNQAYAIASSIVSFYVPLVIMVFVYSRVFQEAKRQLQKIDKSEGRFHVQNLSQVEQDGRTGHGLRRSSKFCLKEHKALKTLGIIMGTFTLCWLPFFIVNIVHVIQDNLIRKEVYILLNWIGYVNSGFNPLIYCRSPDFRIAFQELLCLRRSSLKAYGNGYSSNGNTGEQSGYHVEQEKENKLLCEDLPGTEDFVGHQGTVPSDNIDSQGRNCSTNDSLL
tim10-1 inh: tim10-1 yeast growth inhibition. S. cerevisiae tim10-1 ts strain growth, BacTiter-Glo, 24 h. inhibition, % at 20 µM. 2.2% of 330,000 active. AID 463190;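 active = inhibition of at least 40%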;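 note: mutant grown at 25 °C; 0% = DMSO wells with yeast and 100% = wells holding no yeast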
TIM10 inh: TIM10 yeast growth inhibition; 1.4% of 330,000 active; S. cerevisiae TIM10 strain growth, BacTiter-Glo luminescence, 24 h; inhibition, % at 10 µM;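 active = inhibition of 40% or more at the single tested concentration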;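 note: wild-type TIM10 isogenic control strain grown at permissive 25 °C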
PfHsp90 set2: inhibits growth of yeast expressing Plasmodium falciparum Hsp90; inhibition, % at 9.4 µM; S. cerevisiae expressing PfHsp90, BacTiter-Glo ATP, 48 h; yeast lacking PDR1 and PDR3 efflux regulators; 0.32% of 310,000 active;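 active = every replicate shows inhibition above about 80%, whatever the replicate mean, limit read from the data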;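 note: 0% = DMSO neutral controls and 100% = 20 µM radicicol positive controls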
* marks the source's active call; other numbers are inactive results.

What do the screens show for `CCOC(=O)c1cc2cc(OCc3ccccc3)ccc2nc1C`?
tim23-1 inh: -40; B2AR ag: -3; tim10-1 inh: -74; TIM10 inh: 0; PfHsp90 set2: 118*

Results for CC(C)CC1NC(=O)c2cc(Cl)ccc2-n2c1nc1ccc(F)cc1c2=O (stereo not given) ?
tim23-1 inh: 19; tim10-1 inh: 19; TIM10 inh: 6

What do the screens show for `COc1ccc(/C=C(\NC(=O)c2ccco2)C(=O)NC(Cc2ccccc2)C(=O)O)cc1` (stereo not given)?
tim23-1 inh: 4; B2AR ag: -6; tim10-1 inh: -6; TIM10 inh: -10; PfHsp90 set2: 11

How did C[C@H]1COC(=O)[C@@H](NC(=O)OCC2c3ccccc3-c3ccccc32)C/C=C\C[C@H](CC(=O)NCCO)C(=O)N1 do in these assays?
tim23-1 inh: -9; B2AR ag: 1; tim10-1 inh: -6; TIM10 inh: 12; PfHsp90 set2: 10

How did CC(C)C(=O)NC(c1cccc([N+](=O)[O-])c1)c1ccc2cccnc2c1O (stereo not given) do in these assays?
tim23-1 inh: 38; B2AR ag: 6; tim10-1 inh: 10; TIM10 inh: 3; PfHsp90 set2: 119*

How did Cc1ccc(-n2ncc3c2CCCC3NC(=O)c2ccccc2N2CCOCC2)cc1C (stereo not given) do in these assays?
tim23-1 inh: 14; B2AR ag: -3; tim10-1 inh: 37; TIM10 inh: -14; PfHsp90 set2: 114*

What do the screens show for `O=C(COC(=O)c1n[nH]c(=O)c2ccccc12)c1ccccc1`?
tim23-1 inh: 9; B2AR ag: -2; tim10-1 inh: 21; TIM10 inh: 7; PfHsp90 set2: 4

What do the screens show for `COc1ccc(C(=O)NC(=S)NNC(=O)c2cnccn2)cc1`?
tim23-1 inh: 9; B2AR ag: 11; tim10-1 inh: 14; TIM10 inh: 13; PfHsp90 set2: 94*

Results for CC(C)(C)c1ccc(-c2cc(C(=O)NNC(=O)Nc3ccccc3)c3ccccc3n2)cc1 ?
tim23-1 inh: 0; B2AR ag: 43*; tim10-1 inh: 30; TIM10 inh: 9; PfHsp90 set2: 11

How did CCCCC(=O)NC(c1ccccc1OC)c1ccc2cccnc2c1O (stereo not given) do in these assays?
tim23-1 inh: 34; B2AR ag: 5; tim10-1 inh: 3; TIM10 inh: -38; PfHsp90 set2: 106*

How did O=C(C(=Cc1ccccc1)CN1CCCCC1)c1ccccc1 do in these assays?
B2AR ag: 49*; PfHsp90 set2: -21

Results for O=C1CC(C(=O)O)C(c2ccccc2)c2ccccc21 (stereo not given) ?
B2AR ag: 2; PfHsp90 set2: -6

What do the screens show for `O=C1NC(=S)S/C1=C\C=C\c1ccc([N+](=O)[O-])o1`?
B2AR ag: 32; PfHsp90 set2: 106*

What do the screens show for `CC(C)OCCCNC(=O)C1CCN(S(=O)(=O)c2ccc3nc4c(c(C(=O)O)c3c2)CCCCC4)CC1`?
tim23-1 inh: -2; B2AR ag: 1; tim10-1 inh: -11; TIM10 inh: -6; PfHsp90 set2: -20

Results for COc1cc(/C=C2\SC(=Nc3ccccc3)N(CCc3c[nH]c4ccccc34)C2=O)ccc1OC(C)C(=O)O (stereo not given) ?
tim23-1 inh: 16; B2AR ag: 19; tim10-1 inh: 38; TIM10 inh: 15; PfHsp90 set2: 1

What do the screens show for `CS(=O)(=O)c1ccc2nc(NC(=O)C3=NN(c4ccccc4)C(=O)CC3)sc2c1`?
tim23-1 inh: 6; B2AR ag: 7; tim10-1 inh: 1; TIM10 inh: 5; PfHsp90 set2: -27

Results for CC1=CC(=O)C(C(C)C)=C/C1=N/OS(=O)(=O)c1ccccc1 ?
tim23-1 inh: 49; B2AR ag: 30; tim10-1 inh: -140; TIM10 inh: 25; PfHsp90 set2: 110*

What do the screens show for `CCC1c2ccccc2C(=O)C1C(N)=O` (stereo not given)?
B2AR ag: -4; PfHsp90 set2: 3

What do the screens show for `CCCC1CCC(C2=N/C(=C\c3ccc(OC)c(OC)c3)C(=O)O2)CC1` (stereo not given)?
tim23-1 inh: 15; B2AR ag: 2; tim10-1 inh: 32; TIM10 inh: 23; PfHsp90 set2: -25

Results for CCOC(=O)c1c(CSC(=N)N)n(-c2ccc(C)cc2)c2cc(Br)c(OC(C)=O)cc12 ?
tim23-1 inh: 21; B2AR ag: 45*; tim10-1 inh: 18; TIM10 inh: 13

How did COc1ccc(C2=NN(C(=O)CCC(=O)O)C(c3ccc(OC)c(OC)c3)C2)cc1 (stereo not given) do in these assays?
tim23-1 inh: 11; B2AR ag: -2; tim10-1 inh: 16; TIM10 inh: 7; PfHsp90 set2: 10

How did Cc1cc(C)cc(NC(=O)Cc2ccc(S(=O)(=O)N3CCCC3)s2)c1 do in these assays?
tim23-1 inh: 7; B2AR ag: 4; tim10-1 inh: 10; TIM10 inh: -2; PfHsp90 set2: 6

What do the screens show for `CC(O)(Cc1cccnc1)c1cccs1` (stereo not given)?
B2AR ag: -2; PfHsp90 set2: 8

Results for COC(=O)c1ccc(C)c(NC(=O)c2ccc(Cn3cc([N+](=O)[O-])cn3)o2)c1 ?
tim23-1 inh: 8; B2AR ag: 5; tim10-1 inh: 17; TIM10 inh: 12; PfHsp90 set2: -8

Results for N/C(=N\OC(=O)c1ccccc1)c1ccncc1 ?
tim23-1 inh: 4; B2AR ag: 15; tim10-1 inh: -8; TIM10 inh: 4; PfHsp90 set2: 2

How did CCOC(=O)C1=C(COC(=O)c2cc(S(=O)(=O)N3CCOCC3)ccc2F)NC(=O)NC1C (stereo not given) do in these assays?
B2AR ag: 20; PfHsp90 set2: 1

Results for COc1cc(C(=O)NC(=S)NC(C)C)cc(OC)c1OC ?
tim23-1 inh: 19; B2AR ag: 78*; tim10-1 inh: 29; TIM10 inh: 7; PfHsp90 set2: -15

What do the screens show for `CCCCCCCC/C=C\CCCCCCCC(=O)NCCO`?
tim23-1 inh: 12; B2AR ag: 5; tim10-1 inh: 29; TIM10 inh: -2; PfHsp90 set2: 109*

How did COC(=O)c1cc2ccc(OC)c(OC)c2c(=O)s1 do in these assays?
tim23-1 inh: 10; B2AR ag: 50*; tim10-1 inh: 1; TIM10 inh: 3; PfHsp90 set2: 22

What do the screens show for `CC(C)(C)c1ccc(C(=O)Nc2ccc(C(=O)NCc3cccnc3)cc2)cc1`?
tim23-1 inh: 19; B2AR ag: 7; tim10-1 inh: 2; TIM10 inh: -3; PfHsp90 set2: 6

What do the screens show for `CC1CC1C(=O)OCC(=O)Nc1ccc(S(=O)(=O)N2CCOCC2)cc1` (stereo not given)?
tim23-1 inh: 12; B2AR ag: -1; tim10-1 inh: 0; TIM10 inh: 10; PfHsp90 set2: 10

Results for CCN(Cc1ccccc1)c1ccc(/C=N/N=C(N)N)cc1 ?
tim23-1 inh: 44; B2AR ag: 63*; tim10-1 inh: -53; TIM10 inh: -47; PfHsp90 set2: 7

What do the screens show for `COc1cccc(-c2nn3c(-c4cc(C)[nH]n4)nnc3s2)c1`?
tim23-1 inh: 0; B2AR ag: -1; tim10-1 inh: 2; TIM10 inh: 4; PfHsp90 set2: 59
